CHX counter – affects cycloheximide protein synthesis inhibition readout, counter-screen. max response, %. AID 2314. 300,000 compounds, 12% hits. cell reporter, cycloheximide protein synthesis inhibition counterscreen; in the data active means max response mostly above about 13%, no sharp cut-off; inactive means mostly below about 14%; further: read at 38.3 µM for the half of the compounds with a filed dose; 0% is about no effect
NS1 inh – blocks influenza NS1 protein function. Potency, µM (doses to about 46.1 µM), without a hit: at the highest dose activity, positive = more growth. 270,000 compounds, 0.4% hits. AID 2326; further: potency means the concentration at half of the fitted maximal effect; actives are rising curves; nearly all actives have a fitted effect of over 50% in size
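S. cerevisiae expressing influenza A NS1, grown in glucose, washed, then diluted 1:100 into pH 6.0 -URA galactose medium with 23 nl compound. Growth recovery read as OD600; NS1-free strain serves as control.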
Pf growth 48h – P. falciparum growth inhibition at 48 hours (one generation) | 310,000 compounds, 5.9% hits | Potency, µM (highest dose often 28.7 µM), without a hit: top-dose activity change, negative = inhibition, most hits filed as inhibitors | P. falciparum luciferase growth in erythrocytes, 48 h; active means well fitted inhibition curve with a large enough effect; inconclusive means small, poorly fitted or top-dose-only effect, or another doubt; inactive means no such curve, though single readings can be large or run the other way; further: potency means the concentration at half of the fitted maximal effect; on the % scale 0 is the no-effect control and ±100 the full control effect
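Parasite viability was followed by luminescence of a genomically integrated firefly luciferase. Cultures held 0.1% parasitemia at 2% hematocrit (final), incubated under 5% CO2 at 37 C.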
Shiga inhibitor – inhibitors of Shiga toxin in Vero cells; AID 2315; 290,000 compounds, 9.2% hits; Vero cells, Shiga toxin protein synthesis inhibition reporter; inhibition, % at 38.7 µM; in the data active means inhibition mostly above about 28%, no sharp cut-off; inactive means mostly below about 43%; further: 0% is about no effect
SARS PLP yeast – SARS-CoV PLP inhibition in yeast; S. cerevisiae expressing SARS-CoV PLpro, growth rescue; Potency, µM (highest dose often 32.9 µM), without a hit: top-dose activity, positive = growth rescue, usual class: activators; 330,000 compounds, 0.19% hits; AID 485353; further: potency means the concentration at half of the fitted maximal effect; 0% is about no effect; nearly all actives have a fitted effect of over 55% in size
Pf growth 96h – inhibits malaria parasite growth, 96 h. P. falciparum luciferase reporter growth, 96 h. 320,000 compounds, 6.9% hits. Potency, µM (titrated, usually from 28.7 µM), for the others: at the highest dose activity change, negative = inhibition, hits mostly inhibitors; active means well fitted inhibition curve with a large enough effect; inconclusive means small, poorly fitted or top-dose-only effect, or another doubt; inactive means no such curve, though single readings can be large or run the other way; further: potency means the concentration at half of the fitted maximal effect; on the % scale 0 is the no-effect control and ±100 the full control effect
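96 h incubation, 37 C, 5% CO2, of luciferase-reporter P. falciparum-infected RBCs (2% hematocrit, 0.05% parasitemia final) with test compounds; endpoint luminescence.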
Numbers without * were called inactive; i = inactive; ? = inconclusive; . = no result given; ! = a repeat was not active; [ ] = another dose, or the depositor's remark. Hits are enriched below; roughly 21% of the tested compounds scored in any of these assays. Unless noted, the call rests on the fitted dose curve.

SMILES	CHX counter	NS1 inh	Pf growth 48h	Shiga inhibitor	SARS PLP yeast	Pf growth 96h
CC(c1ccccc1F)n1cc(C(=O)NCc2ccncc2)nn1 (stereo not drawn)	-2.5	-3.7%	-1.6%	-10.7	0.2%	0.522µM*
CCC(N)Cc1c[nH]c2ccccc12 (stereo not drawn)	0.7	5.5%	4.9%	-5.5	4.2%	0.675µM*!
Cc1ccn2cc(CC(=O)O)nc2c1	-2.5	7.2%	0.0%	-1.0	0.0%	4.8%
O=C1C[C@H]2CCCCC(=O)N3CC[C@@H](C1)[C@@H]23	-5.0	.	.	i	-14.6%	.
C=CCN1C(=O)c2ccccc2NC1c1ccc(Br)s1 (stereo not drawn)	-5.8	-2.5%	13.1µM*	-6.0	1.3%	10.4µM*
CSCc1c(C(=O)NC2CCCc3ccccc32)oc2ccccc12 (stereo not drawn)	-1.9	7.0%	0.9%	15.9	4.0%	6.0%[5.75 µM]
CCC(C)NC(=O)CN1c2cccc3cccc(c23)S1(=O)=O (stereo not drawn)	-3.8	-3.0%	-12.7%	14.4	-0.6%	-0.6%
COCCCN=C1NN=C(c2cc(C)n(-c3ccccc3)c2C)CS1	34.5*	15.0%	10.4µM*	61.9*	?	8.28µM*
COc1ccc(-c2nnc(SCC(=O)c3[nH]c(C)c(C(C)=O)c3C)o2)cc1	7.6	-8.4%	?	-5.2	-3.4%	-1.1%
CC1CCN(C(=O)c2ccc3c(c2)OCO3)CC1	9.3	?	0.2%	3.4	1.3%	13.1µM*
N#Cc1c(/N=C/C2C(=O)NC(=S)NC2=O)sc2c1CCCC2	1.3	.	-6.8%	-6.4	-0.5%	-4.4%
CC1CCN(S(=O)(=O)c2cccc(C(=O)NNC(=O)c3ccco3)c2)CC1	4.9	0.7%	-5.0%	4.4	-0.6%	6.6%
O=C(NCCCN1CCCC1=O)c1ccc([N+](=O)[O-])s1	.	.	10.4µM*	.	.	?
CCCNC(=O)C1CNc2ccccc2O1 (stereo not drawn)	-1.1	-0.5%	28.7%	-15.6	-5.4%	0.0%
O=C(COc1ccccc1)NNc1c2ccccc2nc2ccccc12	6.9	-5.7%	5.22µM*	8.7	-18.6%	-12.4%
O=C(N/N=C/c1cccs1)c1cc(-c2ccc(Cl)s2)[nH]n1	7.1	28.6%	-13.4%	4.7	-0.5%	61.3%
CC(=O)c1ccc(N2C(=O)[C@@H]3C(C(=O)CCN4C(=O)c5ccccc5C4=O)=NN[C@@H]3C2=O)cc1	1.3	?	-2.5%	-12.9	14.4%	2.33µM*
O=S(=O)(Cc1ccccc1)c1cnc2ccccc2n1	5.6	-15.4%	10.4µM*	21.1	-6.1%	.
CCn1c(-c2cc(Br)ccc2O)n[nH]c1=S	.	-18.8%	.	.	.	.
CC(=O)c1cccc(OCc2cc(C(=O)N(C)Cc3ccc(C)o3)no2)c1	22.1*	-2.3%	5.3%	79.4*	-6.1%	2.9%
CS(=O)(=O)N(Cc1ccco1)CC(O)Cn1c2ccccc2c2ccccc21 (stereo not drawn)	1.4	-43.5%	9.28µM*	-2.9	-2.7%	.
CCOC(=O)COc1ccc(S(=O)(=O)Nc2ccc3c(c2)OCCO3)cc1	17.6*	-7.0%	21.5%	16.4	-1.3%	.
Cn1c(SCC(=O)N2CC(=O)Nc3ccccc32)nc2ccccc2c1=O	.	.	?	.	-4.2%	?
COc1ccc(Nc2c(C)cccc2C)cc1	-4.6	4.2%	0.0%	-9.8	-1.5%	1.1%
COCCn1c(C)cc(C(=O)COC(=O)c2ccc3c(c2)NC(=O)CS3)c1C	27.8*	24.4%	-8.8%	66.3*	-1.2%	?
COc1ccc2c(c1OC)C(=O)O[C@@H]2[C@H]1c2c(cc3c(c2OC)OCO3)CCN1C	-1.8	2.8%	?	-4.8	4.6%	?
CN(CC(=O)N1CCCc2c1c(=O)oc1ccc(O)cc21)Cc1ccccc1	2.0	3.5%	9.28µM*	-9.8	-0.4%	?
C[C@@H](C(=O)O)/C(=C/c1ccc2c(c1)OCO2)C(=O)O	.	-9.3%	.	.	.	.
CCS(=O)(=O)c1ccc(S(=O)(=O)CC)s1	-2.7	-8.0%	5.4%	-8.2	1.7%	-14.4%
